Assay outcomes (PubChem BioAssay)
This is a sample that favours compounds with a hit; in the whole collection about 21% have one here.
Shiga inhibitor: inhibitors of Shiga toxin in Vero cells | Vero cells, Shiga toxin protein synthesis inhibition reporter | inhibition, % at 38.7 µM | 9.2% of 290,000 active | AID 2315; in the data active = inhibition mostly above about 28%, no sharp cut-off; inactive = mostly below about 43%; note: 0% is about no effect
Giardia FBPA inh: blocks Giardia fructose-bisphosphate aldolase activity; A8B2U2; purified Giardia FBPA; Potency, µM (highest dose often 59.6 µM), without a hit: at the top dose activity, negative = inhibition, actives largely listed as inhibitors; 0.71% of 290,000 active; note: potency is the fitted concentration of half-maximal effect; % is set by controls: 0 for no effect and ±100 for the full control effect; nearly all actives have a fitted effect of over 55% in size
Target sequence (A8B2U2 whole entry, looked up): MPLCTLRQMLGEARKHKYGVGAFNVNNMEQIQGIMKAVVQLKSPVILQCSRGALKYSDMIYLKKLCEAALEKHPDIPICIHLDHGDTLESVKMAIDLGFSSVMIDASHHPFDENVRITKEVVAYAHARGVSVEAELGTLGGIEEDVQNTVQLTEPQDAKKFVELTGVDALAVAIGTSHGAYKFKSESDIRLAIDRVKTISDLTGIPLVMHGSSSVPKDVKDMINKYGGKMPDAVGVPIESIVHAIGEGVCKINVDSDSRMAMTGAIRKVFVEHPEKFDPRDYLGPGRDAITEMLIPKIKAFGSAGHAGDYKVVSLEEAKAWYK
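40 nM FBPA preincubated 10 min at RT with compound (up to 57.5 uM final), then substrate plus GAPDH/TPI/NAD/arsenate coupling and diaphorase/resazurin added. Fluorescence read after 20 min at RT, 525/598 nm.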
Cycloheximide cs: counter-screen for Shiga toxin inhibitors: cycloheximide protein synthesis inhibition; cell reporter, cycloheximide protein synthesis inhibition counterscreen; max response, %; 12% of 300,000 active; AID 2314; in the data active = max response mostly above about 13%, no sharp cut-off; inactive = mostly below about 14%; note: read at 38.3 µM for the half of the compounds with a filed dose; 0% is about no effect
Pf growth 48h: P. falciparum growth inhibition at 48 hours (one generation); P. falciparum luciferase growth in erythrocytes, 48 h; Potency, µM (top dose mostly 28.7 µM), for the others: top-dose activity change, negative = inhibition, actives largely listed as inhibitors; 5.9% of 310,000 active; AID 504832; note: potency is the fitted concentration of half-maximal effect; % is set by controls: 0 for no effect and ±100 for the full control effect
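Parasite viability was followed by luminescence of a genomically integrated firefly luciferase. Cultures held 0.1% parasitemia at 2% hematocrit (final), incubated under 5% CO2 at 37 C.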
NS1 inh: blocks influenza NS1 protein function; 0.4% of 270,000 active; Potency, µM (top dose mostly 46.1 µM), without a hit: top-dose activity, positive = more growth; AID 2326; calls by dose curve; note: potency is the fitted concentration of half-maximal effect; actives are rising curves; nearly all actives have a fitted effect of over 50% in size
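Compounds were scored for reversing the slow growth caused by influenza A NS1 in S. cerevisiae, measured by optical density at 600 nm. Assay medium contained 2% galactose at pH 6.0; NS1-free yeast of the same strain were the positive control.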
Pf growth 96h: P. falciparum growth inhibition at 96 hours. P. falciparum luciferase reporter growth, 96 h. Potency, µM (series often up to 28.7 µM), for inactives: at the top dose activity change, negative = inhibition, most hits filed as inhibitors. 6.9% of 320,000 active. AID 504834; note: potency is the fitted concentration of half-maximal effect; % is set by controls: 0 for no effect and ±100 for the full control effect
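Two parasite generations (96 h, 37 C, 5% CO2) of compound exposure in infected erythrocytes (0.05% parasitemia, 2% hematocrit). Luciferase-reporter P. falciparum; decreased luminescence indicates inhibited growth, aimed at apicoplast-acting delayed death.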
* marks the source's active call; other numbers are inactive results; ? = inconclusive; · = not tested or not shown; [ ] = another dose, or the depositor's remark. Unless noted, calls come from the whole dose curve; as a rule, active = well fitted curve in the direction sought with a large enough effect; inconclusive = small, poorly fitted or top-dose-only effect, or another doubt; inactive = no such curve, though single readings can be large; an effect the other way counts as inactive or inconclusive.

SMILES	Shiga inhibitor	Giardia FBPA inh	Cycloheximide cs	Pf growth 48h	NS1 inh	Pf growth 96h
NC(N)=NC(N)=NCCc1ccccc1	-2	-29%	0	-9%	12%	?
C/C(=C\COc1c2ccoc2cc2oc(=O)ccc12)CCC(O)C(C)(C)O (stereo unspecified)	3	-9%	-8	·	·	·
Cc1cc(C(=O)Nc2nnc(C3CCCCC3)s2)no1	40	4%	16	28%	-114%	209%
CCCc1c(OCCCOc2ccc(OCC(=O)O)cc2)ccc(C(C)=O)c1O	·	12%	·	0%	-38%	20%
Cc1c([N+](=O)[O-])c(C(=O)NC2CCCCC2)nn1C	-3	·	-2	6%	17%	-13%
COc1ccc(NC(=O)c2ccc3c(c2)OCO3)cc1	44	-7%	33*	203%	10%	?
CCCCc1c(C)[nH]c2nc3ccccc3n2c1=O	13	-23%	8	-4%	-80%	114%
COC(=O)c1cn(CCOc2ccccc2)c2ccccc12	79*	0%	55*	-16%	-30%	·
O=C(CSc1ncccc1C(=O)O)Nc1ccc2c(c1)OCCO2	82*	-2%	100*	34%	11%	55%
CCOC(=O)c1c(NC(=O)Cc2ccccc2)sc2c1CCN(C)C2	4	?	-4	-21%	-5%	0%
CO/N=C(\Cn1ncc(N2CCOCC2)c(Br)c1=O)c1ccc(Cl)cc1	16	2%	-2	-4%	-4%	?
CCN(Cc1ccccc1)C(=O)CN1C(=O)COc2ccc(S(=O)(=O)NC3CCCC3)cc21	2	-2%	15	?	-15%	-5%
COc1ccccc1COCC(O)CN(Cc1ccco1)Cc1ccccc1O (stereo unspecified)	6	4%	-1	8.3µM*	6%	5.2µM*
CCOc1ccc(CNC(=O)Cn2ccc3cc(S(=O)(=O)N4CCCC4)ccc32)cc1	15	6%	-2	?	6%	?
O=C(Nc1ccc(N2CCCCC2)cc1)c1cccnc1Cl	72*	-9%	33*	·	0%	?
Nc1c(C(=O)NCc2ccco2)c2nc3ccccc3nc2n1CCc1ccccc1F	-5	?	12	10µM*	15%	·
Cc1ccc(CNC(=O)CCC2CCCN(C(=O)CCC(F)(F)F)C2)o1 (stereo unspecified)	-2	0%	-3	-1%	4%	8.3µM*
CC(=O)Nc1ccc(OCC(O)Cn2nc(C)c(C)c2C)cc1 (stereo unspecified)	-7	2%	-5	17%	5%	10µM*
CCCN1CCN(C(=O)c2noc3c2COc2ccc(C)cc2-3)CC1	54*	-9%	17*	50%	2%	168%
O=C(NCC1CCCCC1)C12CN(Cc3ccccc3)CC1C(c1cccc([N+](=O)[O-])c1)=NO2 (stereo unspecified)	14	-1%	-1	1.7µM*	23%	?
Cc1ccc(NC(=O)c2cc(-c3cccc(O)c3)on2)cc1C	78*	0%	47*	·	-36%	-37%
COc1ccc(CNC(=O)c2cc3c(=O)n4ccccc4nc3n(Cc3cccnc3)c2=N)cc1	-20	9%	9	?	-6%	-7%
Cc1ccc(/C=N/NC(=O)c2nnn(-c3nonc3N)c2C(C)C)s1	9	·	8	-16%	-3%	?
CC(=O)Nc1ccc(C(=O)OCCCOC(=O)c2ccc(NC(C)=O)cc2)cc1	-2	·	-2	15%	12%	9%
CC(C)CN(Cc1cc(=O)oc2cc(-c3ccccc3)c(O)cc12)CC(C)C	16	0%	2	0.33µM*	22%	?
SMILES	Shiga inhibitor	Giardia FBPA inh	Cycloheximide cs	Pf growth 48h	NS1 inh	Pf growth 96h
Cc1ccc(-c2cn3nc(-c4ccccc4)c(-c4ccccc4)nc3n2)cc1	45	1%	16*	?	1%	-18%
O=C(Oc1ccc(C(=S)N2CCC(O)CC2)cc1)c1ccc(Cl)cc1	35	3%	37*	-1%	-2%	-28%
COc1ccc(C(=O)N=c2sc3ccccc3n2C)cc1OC	32	-9%	20	32%	-7%	17%
Cc1ccc2nc(Cl)c(C3CC(c4cccs4)=NN3C(=O)CCCC(=O)O)cc2c1 (stereo unspecified)	13	8%	2	2%	-4%	-9%
COc1ccc(CCN2C(=S)NC3CC2(C)Oc2ccc([N+](=O)[O-])cc23)cc1OC (stereo unspecified)	-6	-3%	-5	·	7%	12µM*
Cn1c(=O)c2c(nc(CN3CCN(C(=O)c4ccco4)CC3)n2CC(=O)C(C)(C)C)n(C)c1=O	-9	-11%	-5	-17%	0%	0%
CC(=O)c1cccc(NS(=O)(=O)N2CCOCC2)c1	-8	·	3	4%	6%	?
COc1ccc(CCNc2ncnc3sc(C)cc23)cc1OC	-1	?	1	5.2µM*	-53%	60%
COc1ccccc1C(c1nnnn1Cc1ccco1)N1CCN(c2cccc(C)c2C)CC1 (stereo unspecified)	43*	1%	28*	3.3µM*	?	?
COc1ccc(CNC(=O)C2CCC(CNS(=O)(=O)c3ccc(C)cc3)CC2)cc1 (stereo unspecified)	8	-4%	14	-22%	1%	20%
COc1cccc(N2C(=O)C(O)=C(C(C)=O)C2c2ccc(OC)c(OC)c2)c1 (stereo unspecified)	-16	-14%	8	13µM*	15%	?
COc1ccccc1Cn1c(C(C)C)nc2ccccc21	-11	11%	-3	?	1%	?
CCOC(=O)C1=C(COC(=O)CCNS(=O)(=O)c2ccc(NC(C)=O)cc2)NC(=O)NC1C (stereo unspecified)	·	·	·	-21%	·	35%
CCC(C)(C)n1nnnc1C(c1ccc2ncccc2c1)N1CCN(c2ccc(O)cc2)CC1 (stereo unspecified)	-9	?	1	?	5%	?
Cc1nn(-c2ccccc2)c(N)c1C(c1ccc(C(C)C)cc1)c1c(C)nn(-c2ccccc2)c1N	1	-8%	-1	10µM*	24%	0%
O=C(Nc1cccc2cccnc12)c1cccs1	79	·	37*	·	·	·
CCN(Cc1ccncc1)C(=O)C1CCC(=O)N(Cc2ccc(Cl)cc2)C1 (stereo unspecified)	-20	·	-3	-10%	2%	?
O=C(c1cnccn1)N1CCc2ccccc21	8	-14%	13	18%	1%	?
Cc1nn(-c2ccccc2)c(N)c1-c1ccccc1	64*	6%	38*	92%	·	240%
CCCc1cc(=O)n2[nH]c(-c3ccc(Br)cc3)cc2n1	14*	-14%	38*	49%	-14%	?
O=C(CNS(=O)(=O)c1cccs1)NCc1ccccc1	-17	1%	13	?	·	0%
